Measured values taken from the supplement of paper PMC8728848.
This is one part of a sample in which the strongest signals are shown more often than they occur.

What was measured:
Experiment in all cases: glycan array binding signal (z-score within array); higher = stronger binding
Conditions in all cases: glycan notation: IUPAC condensed, linker removed
[1] = biological target: Fuc(a1-2)Gal(b1-3)GalNAc(b1-3)Gal(a1-4)Gal(b1-4)Glc
In short: (§1)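 Glycan array data came from 3228 arrays in the Consortium for Functional Glycomics database, and only arrays with an available protein sequence were kept. Glycan names were put into IUPAC-condensed notation, and columns mapping to the same glycan were averaged. The binding signal is a within-array Z-score, averaged across arrays of one protein sequence run at different concentrations or buffers and across linkers. A negative Z-score can be read as non-binding.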

[2] = biological target: Fuc(a1-2)Gal(b1-3)GalNAc(b1-4)[Neu5Ac(a2-3)]Gal(b1-4)Glc
In short: as §1

[3] = biological target: Fuc(a1-2)Gal(b1-4)[Fuc(a1-3)]GalNAc(b1-3)Gal(b1-4)[Fuc(a1-3)]GlcNAc
In short: as §1

[4] = biological target: Fuc(a1-2)Gal(b1-4)[Fuc(a1-3)]GalNAc(b1-3)Gal(b1-4)[Fuc(a1-3)]GlcNAc(b1-3)Gal(b1-4)[Fuc(a1-3)]GalNAc
In short: as §1

[5] = biological target: Fuc(a1-2)Gal(b1-4)[Fuc(a1-3)]GlcNAc
In short: as §1

[6] = biological target: Fuc(a1-2)[Gal(a1-3)]Gal(b1-4)Glc
In short: as §1

[7] = biological target: Fuc(a1-3)[Gal(b1-4)]GlcNAc(b1-4)Gal(b1-4)[Fuc(a1-3)]GlcNAc(b1-4)Gal(b1-4)[Fuc(a1-3)]GlcNAc
In short: as §1

[8] = biological target: Gal(b1-3)GalNAc(b1-4)Gal(b1-4)Glc
In short: as §1

[9] = biological target: Gal(b1-3)GalNAc(b1-4)[Neu5Ac(a2-3)]Gal(b1-4)Glc
In short: as §1

[10] = biological target: Gal4S(b1-4)GlcNAc
In short: as §1

[11] = biological target: Gal6S(b1-4)GlcNAc
In short: as §1

[12] = biological target: GlcA(b1-6)Gal
In short: as §1

[13] = biological target: GlcNAc(b1-4)[GlcNAc(b1-6)]GalNAc
In short: as §1

[14] = biological target: Man(a1-2)Man(a1-2)Man(a1-3)[Man(a1-2)Man(a1-6)[Man(a1-3)]Man(a1-6)]Man(b1-4)GlcNAc(b1-4)GlcNAc
In short: as §1

[15] = biological target: Neu5Ac(a2-3)Gal
In short: as §1

[16] = biological target: Neu5Ac(a2-3)Gal(b1-3)[Fuc(a1-4)]GlcNAc
In short: as §1

[17] = biological target: Neu5Ac(a2-3)Gal(b1-4)GlcNAc
In short: as §1

[18] = biological target: Neu5Ac(a2-3)Gal6S(b1-4)[Fuc(a1-3)]GlcNAc
In short: as §1

[19] = biological target: Fuc(a1-2)Gal(b1-4)GlcNAc
In short: as §1

[20] = biological target: Fuc(a1-3)[GalNAc(b1-4)]GlcNAc
In short: as §1

[21] = biological target: Gal(b1-4)GlcNAc(b1-3)Gal(b1-4)Glc
In short: as §1

[22] = biological target: Gal3S(b1-4)GlcNAc6S
In short: as §1

[23] = biological target: Gal3S6S(b1-4)GlcNAc6S
In short: as §1

[24] = biological target: GalNAc(b1-3)Gal(a1-4)Gal(b1-4)GlcNAc
In short: as §1

[25] = biological target: GlcNAc(b1-3)GalNAc
In short: as §1

[26] = biological target: GlcNAc(b1-4)GlcNAc(b1-4)GlcNAc(b1-4)GlcNAc(b1-4)GlcNAc
In short: as §1

[27] = biological target: Kdn(a2-3)Gal(b1-4)GlcNAc
In short: as §1

[28] = biological target: Man(a1-3)[Man(a1-6)]Man(a1-6)[Man(a1-2)Man(a1-3)]Man(b1-4)GlcNAc(b1-4)GlcNAc
In short: as §1

[29] = biological target: Neu5Ac(a2-3)Gal(b1-4)GlcNAc6S
In short: as §1

[30] = biological target: Neu5Ac(a2-6)Gal(b1-4)GlcNAc6S
In short: as §1

[31] = biological target: Neu5Ac(a2-8)Neu5Ac(a2-8)Neu5Ac
In short: as §1

[32] = biological target: Neu5Ac(a2-8)Neu5Ac(a2-8)Neu5Ac(a2-3)Gal(b1-4)Glc
In short: as §1

B1: DC SIGN CRD (Homo sapiens), Q9NNX6 (protein)
chain: QPCPWEWTFFQGNCYFMSNSQRNWHDSITACKEVGAQLVVIKSAEEQNFLQLQSSRSNRFTWMGLSDLNQEGTWQWVDGSPLLPSFKQYWNRGEPNNVGEEDCAEFSGNGWNDDKCNLAKFWICKKSAWSHPQFEK
- glycan array binding signal (z-score) [1]: -0.37
- glycan array binding signal (z-score) [2]: -0.377
- glycan array binding signal (z-score) [3]: 5.67
- glycan array binding signal (z-score) [4]: 3.54
- glycan array binding signal (z-score) [5]: 4.18
- glycan array binding signal (z-score) [6]: -0.339
- glycan array binding signal (z-score) [7]: 5.8
- glycan array binding signal (z-score) [8]: -0.385
- glycan array binding signal (z-score) [9]: -0.363
- glycan array binding signal (z-score) [10]: -0.361
- glycan array binding signal (z-score) [11]: -0.39
- glycan array binding signal (z-score) [12]: -0.392
- glycan array binding signal (z-score) [13]: -0.371
- glycan array binding signal (z-score) [14]: 2.91
- glycan array binding signal (z-score) [15]: -0.339
- glycan array binding signal (z-score) [16]: -0.076
- glycan array binding signal (z-score) [17]: -0.387
- glycan array binding signal (z-score) [18]: -0.394

B2: CLEC7A (Homo sapiens), Q9BXN2 (protein)
chain: MEYHPDLENLDEDGYTQLHFDSQSNTRIAVVSEKGSCAASPPWRLIAVILGILCLVILVIAVVLGTMAIWRSNSGSNTLENGYFLSRNKENHSQPTQSSLEDSVTPTKAVKTTGVLSSPCPPNWIIYEKSCYLFSMSLNSWDGSKRQCWQLGSNLLKIDSSNELGFIVKQVSSQPDNSFWIGLSRPQTEVPWLWEDGSTFSSNLFQIRTTATQENPSPNCVWIHVSVIYDQLCSVPSYSICEKKFSM
- glycan array binding signal (z-score) [1]: 0.301
- glycan array binding signal (z-score) [19]: -0.842
- glycan array binding signal (z-score) [7]: 0.278
- glycan array binding signal (z-score) [20]: -0.149
- glycan array binding signal (z-score) [21]: 0.542
- glycan array binding signal (z-score) [22]: 1.21
- glycan array binding signal (z-score) [23]: 5.19
- glycan array binding signal (z-score) [24]: 0.773
- glycan array binding signal (z-score) [25]: 3.29
- glycan array binding signal (z-score) [26]: -0.613
- glycan array binding signal (z-score) [27]: 0.64
- glycan array binding signal (z-score) [28]: 0.549
- glycan array binding signal (z-score) [29]: -0.22
- glycan array binding signal (z-score) [30]: 0.583
- glycan array binding signal (z-score) [31]: 4.19
- glycan array binding signal (z-score) [32]: 1.53
